# Assay results published in PubChem BioAssay.
# Assay: blood-stage malaria parasite viability loss – strain 3D7, DAPI fluorescence, 100 nL, primary screen (AID 1184);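 also: parasites grown inside human red blood cells in medium with human serum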
# Settings: P. falciparum 3D7 growth, 3 d, higher = more signal
row,Structure (SMILES),z-score
1,COC(=O)c1c(CC[C@@H](CO)NC(=O)N2CCC[C@H]2Cn2cc(Cc3ccccc3)nn2)oc(C(C)=O)c1C(=O)OC,-0.547
2,O=C(NCc1ccccc1)[C@@H]1c2ccccc2C(=O)N(Cc2ccccc2C(F)(F)F)[C@H]1c1ccc(CO)cc1,0.0452
3,O=C(NCCCCCNC(=O)/C(Cc1ccccc1)=N/O)OCc1ccccc1,-1.94
4,C=C[C@@H](COC(C)=O)N(C(=O)OC(C)(C)C)S(=O)(=O)c1ccc(Br)cc1,0.573
5,CCOC(=O)C[C@H]1[C@H](OC(=O)c2ccccc2-c2ccccc2)[C@@H](NC(=O)c2ccc(-c3ccccc3)cc2)c2cc(OCCCO)ccc2N1C(=O)c1ccc2ccccc2n1,-0.557
6,CCOC(=O)C[C@H]1[C@H](OC(=O)c2cc3ccccc3oc2=O)[C@@H](NC(=O)Cc2ccc(OC)cc2)c2cc(OCCCO)ccc2N1C(=O)c1ccc2ccccc2n1,-1.01
7,O=C1O[C@H](c2ccccc2)[C@H](c2ccccc2)N2[C@H]1[C@@H](C(=O)Nc1nc3ccccc3s1)[C@]1(C(=O)Nc3ccc(C#CC4(O)CCCCCC4)cc31)[C@H]2c1ccccc1OCCO,-2.09
8,COC(=O)[C@@]1(Cc2ccccc2N=[N+]=[N-])N=C(c2ccc(OCCCO)cc2)O[C@H]1c1ccccc1N=[N+]=[N-],-2.03
9,CC(c1ccccc1)C(O)C1C=CC2C(=O)N(c3ccccc3)C(=O)C2N1Nc1ccc([N+](=O)[O-])cc1 (stereo unspecified),-0.917
10,CN1C(=O)C2C=CC(C(O)c3ccc(F)cc3)N(Nc3ccccc3)C2C1=O (stereo unspecified),-0.102
11,CCCC[C@@H]1C[C@H]1[C@@H](NC(=O)Cc1ccccc1)c1ccc(-c2ccccc2)cc1,-0.456
12,O=C1C[C@@](C(=O)NCCN2CCOCC2)(c2ccc([N+](=O)[O-])cc2)[C@@H](c2ccc(CO)cc2I)N1C1CCCCC1,-1.37
13,COC(=O)[C@@]1(Cc2ccc(F)cc2)[C@H]2c3cc(C(=O)N4CCCC4)n(CCc4ccc(O)c(O)c4)c3C[C@H]2CN1C(=O)c1ccccc1,-1.47
14,COC(=O)C(CC#Cc1ccc2c(c1)[C@]1(C(=O)N2)[C@H](c2ccccc2OCCO)N2[C@H](c3ccccc3)[C@H](c3ccccc3)OC(=O)[C@H]2[C@@H]1C(=O)NC[C@H](O)c1ccccc1)C(=O)OC,-2.22
15,COc1ccc(-c2nc(-c3ccccc3)c3c(c2C)CO[Si]3(C(C)C)C(C)C)cn1,0.193
16,C=CCC(OC(C)=O)[C@@H]1[C@@H](N(Cc2cc3ccccc3o2)C(=O)c2ccc(C)cc2)c2cc(OCCCO)ccc2N1C(=O)Cc1ccc(OC)cc1 (stereo partly specified),-0.901
17,COc1ccc([Si](C)(C)[C@@H]2[C@@H](CC(=O)N(CCO)Cc3ccccc3)O[C@]3(C(=O)N(c4ccccc4)c4ccccc43)[C@H]2C)cc1,-2.54
18,O=C1OCC=C[C@H]2OC34C=CCN(c5ccc(Cl)cc5)C(=O)[C@H]3N(CCO)C(=O)[C@@H]4[C@@H]12 (stereo partly specified),1.05

row,Structure (SMILES),z-score
1,O=C1OCCC=C[C@H]2OC34C=CCN(Cn5nnc6ccccc65)C(=O)[C@H]3N(CCCCCCO)C(=O)[C@@H]4C12 (stereo partly specified),0.006
2,CC(C)(C)N1CC=CC23O[C@@H]4C=CCOC(=O)[C@@H]4[C@H]2C(=O)N(CCCCCCO)[C@@H]3C1=O (stereo partly specified),-0.429
3,[N-]=[N+]=NCc1ccccc1[C@H]1OC(c2ccc(OCCCO)cc2)=N[C@@]1(CCS(=O)(=O)c1ccccc1)C(=O)NCC(O)CO (stereo partly specified),-2.41
4,C=C(/C(=C/C[C@H](OC(C)=O)c1cccc(OCCO)c1)c1cnc2ccccc2c1)C(C)C,-1.28
5,COCCOC(=O)N1C(=O)[C@@]2(c3cc(C#CCCO)ccc31)[C@H](c1ccccc1OCCO)N1[C@H](c3ccccc3)[C@H](c3ccccc3)OC(=O)[C@H]1[C@@H]2C(=O)Nc1nc2ccccc2s1,-1.45
6,Cc1cc(C)c(C(O)C2C=CC3C(=O)NC(=O)C3N2Nc2ccc(Cl)cc2Cl)c(C)c1 (stereo unspecified),0.17
7,C=C(COC)/C(=C/C[C@H](OC(=O)c1ccncc1)c1ccccc1OCCO)c1cnc2ccccc2c1,-2.99
8,CCOC(=O)C1=CC[C@@H](c2ccccc2C(F)(F)F)N(S(=O)(=O)c2ccc(C)cc2)[C@H]1c1ccc(C#N)cc1,-2.2
9,OCC1CC(c2ccccc2)=NO1 (stereo unspecified),0.308
10,CC(C)(C)OC(=O)CC[C@]1(C(=O)NCC(O)CO)N=C(c2ccc(OCCCO)cc2)O[C@H]1c1ccccc1 (stereo partly specified),-1.74
11,COCCOC(=O)N1C(=O)[C@@]2(c3cc(C#Cc4ccc(OC)cc4)ccc31)[C@H](c1ccccc1OCCO)N1[C@H](c3ccccc3)[C@H](c3ccccc3)OC(=O)[C@H]1[C@@H]2C(=O)N1CCCCCCC1,-2.02
12,O=C1C2C=CC(C(O)c3ccccc3)N(Nc3ccccc3F)C2C(=O)N1c1ccccc1 (stereo unspecified),0.199
13,CO[C@]12C=C(Br)[C@@H](C[C@@H]1c1cccc(C)c1)[C@@]1(CO1)C2=O,0.267
14,Cn1cccc1C(O)C1C=CC2C(=O)NC(=O)C2N1Nc1ccc(Cl)cc1Cl (stereo unspecified),-0.152
15,C=C(C(=O)CC[C@@H](OC(C)=O)c1ccc(CO)o1)C(C)C,-0.14
16,COCCOC(=O)N1C(=O)[C@@]2(c3cc(C#Cc4ccc(OC)cc4)ccc31)[C@H](C(=O)Nc1nc3ccccc3s1)[C@H]1C(=O)O[C@H](c3ccccc3)[C@H](c3ccccc3)N1[C@@H]2c1ccc(O)cc1,-1.89
17,CCCCCCCCCCC(O)C1C=CC2C(=O)N(C)C(=O)C2N1NC(=O)OC(C)(C)C (stereo unspecified),-0.451
18,COC(=O)c1ccc([C@H](NC(=O)c2ccco2)[C@]2(C)C[C@H]2C2CCCCC2)cc1,-0.414
